# Test results from the supplement of paper PMC6555819.
# Tests used:
# Assay in all cases: PBM binding z-score (relative to random genomic background probes); higher = stronger binding; sequences stand for … in GC…GCGATTGACAGCGTAGAATGAAGG
# [1] = tested on: RARb homodimer (NR concentration 270 nM)
# Outline: (§1)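 Binding buffer was PBS pH 7.4 with 2% milk, 0.02% Triton X-100, 1 mM DTT, 0.2 mg/mL BSA and 0.4 mg/ml salmon testes DNA. In it, ligand-free nuclear receptor dimers were incubated 1 h on custom Agilent 4×180K protein-binding microarrays carrying double-stranded probes. Antibodies against each partner (one per run) detected binding, and z-scores were calculated against random background probes after regression normalization of scanned fluorescence.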
# [2] = tested on: RARg:RXRa (NR concentration 270 nM, RXRa partner concentration 90 nM)
# Outline: as §1
# [3] = tested on: RARg homodimer (NR concentration 270 nM)
# Outline: as §1
# [4] = tested on: RXRa DBDmut IVT, anti-RXR (DBD mutation: RXRa K156A/R161A, NR concentration 90 nM)
# Outline: as §1
# [5] = tested on: RXRa homodimer (NR concentration 180 nM)
# Outline: as §1
# [6] = tested on: THRa:RXRa (NR concentration 90 nM, RXRa partner concentration 90 nM)
# Outline: as §1
# [7] = tested on: THRa homodimer (NR concentration 90 nM)
# Outline: as §1
# [8] = tested on: VDR homodimer (NR concentration 270 nM)
# Outline: as §1
Sequence,PBM binding z-score [1],PBM binding z-score [2],PBM binding z-score [3],PBM binding z-score [4],PBM binding z-score [5],PBM binding z-score [6],PBM binding z-score [7],PBM binding z-score [8]
TCTTGTAGATCAGCAGGTTATGAAAGCTGGCCAA,-0.0555,-0.168,-0.428,0.64,0.311,0.276,-0.466,-0.405
CAAACTAGGTCACGAAAGGTCAAACTCGAATGAC,5.84,8.21,9.05,2.91,8.85,5.26,2.82,4.06
CGTCAAAGTTCAACGTAACGTAACAGAAAGCAGC,3.83,5.52,5.97,4.56,4.19,1.78,-0.366,3.03
CGAACTAGGTCAAGGACCGTGAATCTCCGCACGC,2.79,3.42,4.01,1.15,2.32,2.46,0.938,-0.163
AGAACGAGGGCAAAGAGTTGATAGCACGGGTGGC,1.12,1.3,1.69,2.57,1.14,0.917,-0.224,3.05
GTACCAAGGTGAATACGTCGTTGATGAGTAGGCG,0.139,0.764,0.692,-0.417,0.56,1.19,0.199,-0.342
GATGCAGGGTCAAGGCCAGAGTACGCGTATTGAT,3.44,5.2,4.79,1.98,5.72,3.46,0.878,1.78
AGTCAAAGTTCATCTAGGTAACGTAAGATATGCT,4.07,5.59,6.2,4.76,4.97,3.05,0.224,4.94
ATATGTAGGTTATCGGCTCATTCAGTTTGCGCAT,0.158,0.446,0.752,0.79,0.927,0.266,0.293,0.816
CCAGACCGGTGAGAAGGTAACTCAGCCTCGATTA,0.199,0.0096,0.0397,-0.539,-0.308,-0.0126,-0.0326,0.281
GATACAGGGTCAAGGCGAGAGTACGCGTATTGAT,3.23,5.39,4.87,2.77,5.61,3.32,1.11,2.48
ATATGTGGGTTACATCCGGGTCATTCAGGCTATG,2.79,3.53,1.94,1.08,3.17,3.75,3.01,3.65
TTACCAAGGTGAATGGTCGTTGATGCACGCCTTG,0.707,0.538,0.576,-0.0991,0.73,1.47,0.775,0.132
CAAACTAGGTCAAGGTCAAAGTTGGTTTGTGCCA,5.15,6.1,6.67,3.1,6.01,4.39,3.85,4.14
CCAGACAGGTGAGACGGTAACTCAGCCTCGATTA,0.4,-0.0368,0.0246,0.0275,-0.179,-0.0755,0.114,0.029
CGAACGAGGGCCTGAGTTGATAGCAAATGCCGAT,-0.782,-0.386,-0.326,0.337,-0.236,-0.563,-0.666,-0.394
CGTCAAAGTTCGACTAAGGTAACGTAAAGCACGC,1.77,2.14,1.99,2.97,1.5,4.99,1.58,1.03
TAGCCTAGGTCAGTGGGCCAGTATAGTACGCATC,2.1,2.45,3.58,-0.571,1.03,1.29,-0.197,-0.446
CCGACTGGGACAAGGTTACCATAACGCACAGCCA,0.97,0.731,0.756,-0.018,1.19,1.61,1.08,-0.0253

Sequence,PBM binding z-score [1],PBM binding z-score [2],PBM binding z-score [3],PBM binding z-score [4],PBM binding z-score [5],PBM binding z-score [6],PBM binding z-score [7],PBM binding z-score [8]
TTTGCTAGGTCAGTTGGTCAGCTAACGAGCTGCC,2.57,2.76,3.54,0.279,0.82,1.42,0.0567,-0.505
TAGCCTAGGTCATGCGGTCCAGTATAGTGTCGGC,3.08,3.75,4.51,1.05,2.94,3,1.32,1.54
CCTACTGGGGCAAAAAGGTCATTGATGCCGATAA,4.23,4.99,4.5,0.866,4.63,2.9,0.176,3.13
ACAGACAGGTGATGAAGGTGACTCAGGCTATCAT,1.34,0.646,0.55,-0.283,0.581,1.01,-0.00476,-0.102
AGCTCTAGGTAAAGATAGTTCAGTGAATGCAAAT,1.34,0.3,0.62,-0.0733,0.094,0.782,0.107,0.592
TAGCCTAGGTTAGATCGGGCCAGTATACGCTATA,-0.0792,-0.00796,0.127,-0.662,-0.141,2.61,-0.725,-0.374
TCGAGTAGGTTGGGGGCATTCAGAATGGCGTCGA,1.42,1.32,0.732,1.74,1.57,2.11,1.52,3.27
AGAATGTGGTTAAGATCAGGGAAACAGAATACAT,0.296,0.287,0.502,-0.315,-0.0174,0.458,-0.00414,0.151
ACTAGCAGGCCAAGTTTGAGTCACTCAAACAAAG,-0.195,0.0466,0.196,-0.27,-0.333,-0.188,-0.77,-0.27
CCGACTGGCGCAGAAAGGTTACCATACCATCCGG,1.78,0.821,0.575,-0.469,1.66,1.05,-0.286,-0.331
ATATGTATGTTAAGGGTCATTCAGGTTGGTTCGC,3.82,3.82,2.66,2.29,4.3,3.36,1.54,3.48
TTACCATGGTGAAGGTCGTTGATCCCTCTGTAGA,0.835,0.184,-0.00813,-0.163,1.07,0.611,-0.36,0.502
CCTACTGGGCCAAGGTCATGGATCAGTCAAAGCA,3.54,4.16,3.48,-0.0426,3.95,3.71,2.5,1.68
CCTGCTAGGGCATGGTCAGCTAATCTACAGTATG,0.406,0.464,1.07,-0.538,-0.195,-0.371,-0.949,-0.585
GATACAGGGTCACGGCCAGAGTACGCGTATTGAT,3.98,6.54,6.18,2.92,7.78,4.17,2.03,3.26
ATCGAAAAGTCGACGAGGTGAGTATACACCGTTT,0.0886,0.532,0.571,-0.248,0.751,1.74,0.716,-0.201
ATCGAAAGGTCGTGATGTGAGTATACAGAAAGGC,2.33,3.91,3.35,1.1,4.56,2.34,0.0191,0.997
TCATATAGCTAAATGCTAGGTGAAAGTCCGATCT,0.184,0.0741,0.129,0.952,0.435,0.577,-0.00445,-0.29
